The text below walks through data of PubChem BioAssay (NCATS).

“And” between values parts separate entries of the source, which are not always exact repeats. Equal values may be shown once. Results filed as inconclusive are left out. Where a structure was tested more than once in an assay, its records may differ in their call. The source made the active and inactive calls. Unless noted, calls follow the shape of the dose curve; as a rule, active = well fitted curve in either direction with a large enough effect (not every such curve was filed as active); inconclusive = small, poorly fitted or top-dose-only effect, or another doubt; inactive = flat fitted curve, though single readings scatter.

Chain of Cytochrome P450 1A2 (Homo sapiens) (P05177 whole entry, looked up): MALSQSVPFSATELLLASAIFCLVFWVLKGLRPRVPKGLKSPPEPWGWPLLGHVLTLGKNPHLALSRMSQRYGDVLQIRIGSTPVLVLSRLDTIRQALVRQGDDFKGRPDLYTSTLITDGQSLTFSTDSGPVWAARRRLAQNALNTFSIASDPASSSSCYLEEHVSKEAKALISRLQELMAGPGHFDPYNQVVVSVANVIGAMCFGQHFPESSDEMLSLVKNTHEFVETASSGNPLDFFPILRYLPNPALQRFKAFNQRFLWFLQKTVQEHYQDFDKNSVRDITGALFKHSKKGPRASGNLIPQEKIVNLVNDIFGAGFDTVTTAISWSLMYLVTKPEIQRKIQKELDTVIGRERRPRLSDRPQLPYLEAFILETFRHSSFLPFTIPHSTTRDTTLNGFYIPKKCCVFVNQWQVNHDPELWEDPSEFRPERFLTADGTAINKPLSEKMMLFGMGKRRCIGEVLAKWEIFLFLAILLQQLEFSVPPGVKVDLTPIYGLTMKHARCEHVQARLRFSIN

Tested on in one assay: not listed separately
The assay is described as follows: AP1 Signaling Pathway (AID 357). Also: % is scaled to controls: 0 for no effect and ±100 for the full control effect. As to conditions: ME-180 AP-1-bla reporter, EGF-induced, beta-lactamase ratio, 5 h; at 17.2 µM (top of the series). The method in brief: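 ME-180 cells with beta-lactamase reporter under AP-1 response element, stimulated with EC50 EGF; compounds tested in titration series, 5 h at 37 °C. CCF4 substrate added 2.5 h at room temperature; 460/530 nm emission ratio gave %activity and AC50.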
Consider `NCCc1c[nH]c2ccc(O)cc12`, for which the activity change, negative = inhibition was 7.63% (inactive).
Regarding `Cc1nccc2c1[nH]c1ccccc12`, the activity change, negative = inhibition is -6.36% (inactive).
Still for that read-out and setting: the same measure for `O=c1cccc2n1CC1CNC[C@H]2C1`: -4.28% (inactive).
Same read-out and setting: the same measure for `CC(=O)OCC1=C(C(=O)O)N2C(=O)[C@@H](N)[C@@H]2SC1`: 2.29% (inactive); for `CC[C@@H]1C(=O)OC[C@@H]1Cc1cncn1C`: -3.08% (inactive) and 5.87% (inactive).
As for `CCCCc1ccc(C(=O)O)nc1`, the activity change, negative = inhibition was -4.11% (inactive).
On to `CC[C@@]1(O)C(=O)OCc2c1cc1n(c2=O)Cc2cc3ccccc3nc2-1`, for which the activity change, negative = inhibition was -111% (active).
Still for that read-out and setting: the same measure for `CN(C)[C@@H]1C(=O)C(C(N)=O)=C(O)[C@@]2(O)C(=O)C3=C(O)c4c(O)cccc4[C@@](C)(O)[C@H]3[C@H](O)[C@@H]12`: 12.6% (inactive).

The assay is the same for the next values; noted with them: ME-180 (cervical carcinoma) AP-1-bla reporter, EGF-induced, beta-lactamase ratio, 5 h; at 38 µM (top of the series).
As to `NCCc1c[nH]c2ccc(O)cc12`, the activity change, negative = inhibition is 7.62% (inactive).
Same read-out and setting: the same measure for `COc1ccc2c(c[n+](C)c3c4cc5c(cc4ccc23)OCO5)c1OC`: 1.37% (inactive).
On the same count and under the same terms, the same measure for `c1ccc(CCCN2CCN(CCOC(c3ccccc3)c3ccccc3)CC2)cc1`: -23% (inactive).
With `CC(=O)NCCc1c[nH]c2ccccc12`, the activity change, negative = inhibition was 3.76% (inactive).
On the same count and under the same terms, the same measure for `CN[C@@H]1C[C@@H](c2ccc(Cl)c(Cl)c2)c2ccccc21`: 23.3% (inactive).
Still for that read-out and setting: the same measure for `CC1=NN=C(c2ccc(N)cc2)c2cc3c(cc2C1)OCO3`: -19.4% (inactive).
Still for that read-out and setting: the same measure for `CCCN1CCC[C@H](c2cccc(O)c2)C1`: -0.74% (inactive) and -8.16% (inactive).
For the molecule `Cn1cnc(CCN)c1`, the activity change, negative = inhibition was 7.44% (inactive).
The same measure, in the same setting: the same measure for `c1ccc2sc(C3(N4CCCCC4)CCCCC3)cc2c1`: -1.54% (inactive); for `NCCc1c[nH]c2ccccc12`: -5.53% (inactive); for `Cc1nccc2c1[nH]c1ccccc12`: -14.9% (inactive).
Still for that read-out and setting: the same measure for `O=C(O)Cc1cnc[nH]1`: 10.5% (inactive).
Still for that read-out and setting: the same measure for `C[C@]12N[C@H](Cc3ccccc31)c1ccccc12`: -6.02% (inactive) and 8.41% (inactive).
Regarding `NCc1cc(=O)[nH]o1`, the activity change, negative = inhibition is 1.2% (inactive).
On the same count and under the same terms, the same measure for `CNCCc1c[nH]c2ccc(O)cc12`: 7.75% (inactive); for `O=C(O)CC[N+](=O)[O-]`: -8.61% (inactive); for `CNCCc1ccc(O)c(O)c1`: -12.9% (inactive).
Same read-out and setting: the same measure for `C[C@@H]1O[C@H](C[N+](C)(C)C)C[C@H]1O`: 15.5% (inactive); for `CCCCc1ccc(C(=O)O)nc1`: -6.7% (inactive); for `CCCN1CCO[C@@H]2c3cc(O)ccc3OC[C@H]21`: -14.2% (inactive) and 2.45% (inactive).
The same measure, in the same setting: the same measure for `CC[C@@]1(O)C(=O)OCc2c1cc1n(c2=O)Cc2cc3ccccc3nc2-1`: -97.5% (active); for `Clc1cnc(Oc2ccc(Oc3ncc(Cl)cc3Cl)cc2)c(Cl)c1`: 8.39% (inactive).
As for `O=C1CCCN1CC#CCN1CCCC1`, the activity change, negative = inhibition was 8.1% (inactive).
The same measure, in the same setting: the same measure for `CCCN(CCC)[C@@H]1CCc2ccc(O)cc2C1`: 4.4% (inactive) and -2.26% (inactive); for `C#CCOC(=O)C1=CCCN(C)C1`: 16.6% (inactive); for `CC(C)Oc1cccnc1N(C)C1CCN(Cc2ccccc2)CC1`: 2.27% (inactive).

Another assay has as its target Cytochrome P450 1A2 (Homo sapiens) (UniProt P05177). The assay can be described thus: p450-cyp1a2 (AID 410; calls by dose curve; also: potency is read from the fitted curve at half-maximal effect;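 as to activity change, negative = inhibition: -100% = full effect of reference inhibitor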). As to conditions: recombinant CYP1A2, luciferin-ME demethylation, luminescence; series mostly up to 57 µM. An outline of the steps: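 20nM CYP1A2, 100uM Luciferin-ME (=Km), 100mM KPO4; cpd 10 min RT; +NADPH regen, 60 min RT; stop/detect 20 min; luminescence. Normalized to furafylline 57 uM = full inhibition.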
Take `NCCc1c[nH]c2ccc(O)cc12`: the Potency was 7.94 µM (active) and 2 µM (active).
Same read-out and setting: the same measure for `COc1ccc2c(c[n+](C)c3c4cc5c(cc4ccc23)OCO5)c1OC`: 10 µM (active).
On to `CC(=O)NCCc1c[nH]c2ccccc12`, for which the Potency is 15.8 µM (active).
Take `CC1=NN=C(c2ccc(N)cc2)c2cc3c(cc2C1)OCO3`: the Potency is 31.6 µM (active).
Take `CCCN1CCC[C@H](c2cccc(O)c2)C1`: the Potency entry was “inactive”.
The same measure, in the same setting: the same measure for `Cn1cnc(CCN)c1`: “inactive”; for `c1ccc2sc(C3(N4CCCCC4)CCCCC3)cc2c1`: “inactive”.
For the molecule `NCCc1c[nH]c2ccccc12`, the Potency was 3.16 µM (active).
Turning to `Cc1nccc2c1[nH]c1ccccc12`, the Potency was 3.98 µM (active) and 1.26 µM (active) and 631 nM (active).
With `O=C(O)Cc1cnc[nH]1`, the Potency result was “inactive”.
As to `C[C@]12N[C@H](Cc3ccccc31)c1ccccc12`, the Potency result was “inactive”.
The same measure, in the same setting: the same measure for `NCc1cc(=O)[nH]o1`: “inactive”; for `O=c1cccc2n1CC1CNC[C@H]2C1`: “inactive and 31.6 µM (active)”; for `CNCCc1c[nH]c2ccc(O)cc12`: “inactive”.
On the same count and under the same terms, the same measure for `O=C(O)CC[N+](=O)[O-]`: “inactive”.
The same measure, in the same setting: the same measure for `CC(=O)OCC1=C(C(=O)O)N2C(=O)[C@@H](N)[C@@H]2SC1`: “inactive”; for `CCCCc1ccc(C(=O)O)nc1`: 31.6 µM (active) and inactive; for `CC[C@@]1(O)C(=O)OCc2c1cc1n(c2=O)Cc2cc3ccccc3nc2-1`: 7.94 µM (active) and 2.51 µM (active) and 1.58 µM (active).
Turning to `Clc1cnc(Oc2ccc(Oc3ncc(Cl)cc3Cl)cc2)c(Cl)c1`, the Potency result is “inactive”.
On the same count and under the same terms, the same measure for `O=C1CCCN1CC#CCN1CCCC1`: “inactive”; for `CCCN(CCC)[C@@H]1CCc2ccc(O)cc2C1`: “inactive”; for `CC(C)Oc1cccnc1N(C)C1CCN(Cc2ccccc2)CC1`: “inactive”.

Tested on in a further assay: not listed separately
The assay is described as follows: NFAT Signaling Pathway (AID 444).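 Also: carbachol stimulus at about its EC50 of 1 µM final; % is scaled to controls: 0 for no effect and ±100 for the full control effect.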 As to conditions: Jurkat NFAT-bla M1, carbachol, beta-lactamase ratio, 5 h; at 17.2 µM (top of the series). An outline of the steps: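 Jurkat cells with NFAT-driven β-lactamase reporter and co-expressed M1 receptor, stimulated with carbachol (final 1 uM, ~EC50), compound titration, 5 h at 37 °C. CCF4 loaded 1 h at RT; 460/530 nm ratio gave %activity and AC50.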
`NCCc1c[nH]c2ccc(O)cc12`: the activity change, negative = inhibition was -8.4% (inactive).
The same measure, in the same setting: the same measure for `Cc1nccc2c1[nH]c1ccccc12`: -12.1% (inactive); for `O=c1cccc2n1CC1CNC[C@H]2C1`: -12.9% (inactive); for `CC(=O)OCC1=C(C(=O)O)N2C(=O)[C@@H](N)[C@@H]2SC1`: -6.12% (inactive).
Still for that read-out and setting: the same measure for `CC[C@@H]1C(=O)OC[C@@H]1Cc1cncn1C`: 75.4% [activator] (active); for `CCCCc1ccc(C(=O)O)nc1`: -0.081% (inactive); for `CC[C@@]1(O)C(=O)OCc2c1cc1n(c2=O)Cc2cc3ccccc3nc2-1`: -85.5% (active).
Same read-out and setting: the same measure for `CN(C)[C@@H]1C(=O)C(C(N)=O)=C(O)[C@@]2(O)C(=O)C3=C(O)c4c(O)cccc4[C@@](C)(O)[C@H]3[C@H](O)[C@@H]12`: 0.604% (inactive).
